High-throughput results from PubChem.
DENV2 CPE – inhibitors of DENV2 cytopathic effect | DENV2-infected cells, cytopathic effect rescue, plate reader | 350,000 tested, 1.7% active | CPE inhibition, % at 9.99 µM | AID 651640; in the data active = CPE inhibition above about 20%, passing the limit was not always enough; tested in BHK-21 cells;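 note: 0% = median of neutral control wells and 100% = median of positive control wells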
MLL AF4-AF9 inh – blocks AF4 peptide binding to human AF9 | P42568 | AlphaScreen, biotin-AF4 peptide binding to FLAG-AF9 | inhibition, % at 10 µM | 350,000 tested, 0.47% active | AID 651704;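 active = every replicate reaching a set inhibition limit, whatever the replicate mean, cut at about 25% in these data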;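 note: 0% = plate neutral control median and 100% = total signal loss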
RAD52 inh – inhibitors of human RAD52 DNA annealing. recombinant RAD52 DNA annealing, FRET fluorescence. inhibition, % at 18.7 µM. 360,000 tested, 0.46% active. AID 651710;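 active = every replicate showing at least 50% inhibition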
ERAP1 HTS inh – ERAP1 (human) enzyme inhibition; inhibition, % at 10.7 µM; Q9NZ08; recombinant ERAP1, Leu-AMC fluorescence, 60 min; 340,000 tested, 0.15% active;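 active = mean replicate inhibition of at least 30%, or all replicates individually reaching that 30% level; inactive = mean below 30% and not every replicate reaching it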;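 note: 0% = neutral control wells and 100% = L-leucinethiol positive control wells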
Target sequence (Q9NZ08 whole entry, looked up): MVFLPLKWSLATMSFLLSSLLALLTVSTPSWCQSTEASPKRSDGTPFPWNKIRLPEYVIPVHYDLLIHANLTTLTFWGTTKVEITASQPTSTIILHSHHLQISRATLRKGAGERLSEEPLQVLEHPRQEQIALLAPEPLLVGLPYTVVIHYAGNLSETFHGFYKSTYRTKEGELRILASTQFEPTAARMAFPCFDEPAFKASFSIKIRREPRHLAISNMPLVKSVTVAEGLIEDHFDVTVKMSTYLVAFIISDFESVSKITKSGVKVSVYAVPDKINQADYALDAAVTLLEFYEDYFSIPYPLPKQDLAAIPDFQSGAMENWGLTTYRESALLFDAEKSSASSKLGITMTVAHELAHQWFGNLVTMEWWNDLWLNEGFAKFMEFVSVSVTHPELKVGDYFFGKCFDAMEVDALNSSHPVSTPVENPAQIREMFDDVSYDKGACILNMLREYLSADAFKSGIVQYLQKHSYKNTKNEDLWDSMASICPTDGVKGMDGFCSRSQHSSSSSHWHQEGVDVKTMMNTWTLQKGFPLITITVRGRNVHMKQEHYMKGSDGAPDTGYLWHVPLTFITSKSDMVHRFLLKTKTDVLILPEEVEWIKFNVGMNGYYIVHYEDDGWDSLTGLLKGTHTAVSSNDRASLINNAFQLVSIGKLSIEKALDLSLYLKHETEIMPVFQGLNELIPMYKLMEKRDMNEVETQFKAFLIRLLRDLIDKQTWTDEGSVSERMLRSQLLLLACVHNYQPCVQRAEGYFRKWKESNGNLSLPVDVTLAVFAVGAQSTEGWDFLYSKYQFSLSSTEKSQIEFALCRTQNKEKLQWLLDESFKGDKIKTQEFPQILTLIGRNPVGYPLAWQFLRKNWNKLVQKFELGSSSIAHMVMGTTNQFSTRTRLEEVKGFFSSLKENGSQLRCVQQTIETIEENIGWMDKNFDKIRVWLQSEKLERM
FGF22 binding – binders of recombinant human FGF22 by thermal shift | SYPRO orange fluorescence; percent of sucrose octasulfate shift, DMSO zero | activity (Tm shift, normalised), % at 9.99 µM | Q9HCT0 | 340,000 tested, 1.5% active;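 active = mean Tm shift, scaled 0 neutral to 100 positive control, at about 1.3% or above, every replicate too, limit read from the data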
Numbers without * were called inactive; ? = inconclusive; . = no result given; ! = repeats disagree. An excerpt weighted towards active compounds, which were near 4% of everything screened.

SMILES | DENV2 CPE | MLL AF4-AF9 inh | RAD52 inh | ERAP1 HTS inh | FGF22 binding
CC(C)NC(=O)N(C)C[C@H]1Oc2cc(C#CC(C)(C)O)ccc2S(=O)(=O)N([C@@H](C)CO)C[C@@H]1C | 1 | -1 | 1 | 2 | 0
CO[C@@H]1CN(C)C(=O)c2ccc(NS(=O)(=O)c3ccc(-c4ccccc4)cc3)cc2OC[C@@H](C)NC[C@@H]1C | 1 | -3 | 14 | 0 | 0
COc1ccc(Oc2cc(NN3CCCCC3)c([N+](=O)[O-])cc2[N+](=O)[O-])cc1OC | 38* | 1 | -13 | -1 | 1
O=C(Cc1ccccc1)c1c[nH]c(C(=O)NCc2ccncc2)c1 | 13 | 0 | -3 | 3 | 43*
C[C@H]1CCCCO[C@H](CN(C)C(=O)C2CCCCC2)[C@@H](C)CN([C@@H](C)CO)C(=O)c2cc(NC(=O)CCCN(C)C)ccc2O1 | -1 | . | . | . | 0
CN1CCCN(C(=O)/C=C/c2ccc(Cl)cc2Cl)CC1 | -19 | 4 | 5 | 5 | 44*
C[C@@H]1CN([C@@H](C)CO)C(=O)c2cc(NC(=O)CCN3CCOCC3)ccc2O[C@H]1CN(C)S(=O)(=O)c1ccccc1 | -8 | -2 | -7 | -14 | 0
COc1cc(NC(=O)Nc2ccc3c(c2)OCO3)cc(OC)c1OC | 4 | 0 | 6 | 0 | 43*
COc1ccc(-c2ccc3c(c2)[C@H]2[C@H](CCN2C(=O)Cc2ccccc2)[C@H](CO)N3C)cc1 | -18 | . | . | . | 0
C[C@@H]1CN([C@H](C)CO)C(=O)c2cc(C#Cc3ccccc3)cnc2O[C@H]1CN(C)C(=O)CCN1CCCCC1 | 26* | 13 | 19 | -1 | -1
CC(C(=O)NCc1ccccc1)n1c(CSCCOc2ccccc2)nc2ccccc21 (stereo not given) | 40* | . | -15 | 0 | 0
N#C/C(=C(/O)COC(=O)c1ccc(C#N)cc1)c1nc2ccccc2s1 | ? | -6 | -18 | 1 | 44*
O=C1CCCc2[nH]c(-c3ccccc3)nc21 | 1 | -1 | -13 | 2 | 43*
Cc1noc(C)c1S(=O)(=O)Nc1ccc2c(c1)C(=O)N([C@@H](C)CO)C[C@H](C)[C@@H](CN(C)S(=O)(=O)c1cn(C)cn1)OCCCC[C@H](C)O2 | 0 | -1 | 3 | 0 | .
Cc1ccc(-c2ccc([C@H]3[C@@H](CO)N4CCCCN(C)C[C@H]34)cc2)cc1 | 27* | 14 | 34 | 2 | -1
COCCNC(=O)c1c(N)[nH]c(C(=O)c2ccc(Br)cc2)c1-c1ccc(Br)cc1 | 34* | . | -12 | -4 | 0
C[C@H]1CN([C@@H](C)CO)C(=O)c2cc(-c3cccc(C#N)c3)cnc2O[C@@H]1CN(C)C(=O)C1CCCCC1 | -3 | 0 | 6 | 0 | -1
O=S(=O)(Cc1cc(N2CCOCC2)nc(-c2ccccn2)n1)c1ccccc1 | 33* | -1 | -14 | 2 | 0
CC(=O)N1CC2(C1)[C@@H](c1ccc(-c3cccc(F)c3)cc1)[C@@H](CO)N2CC1CCOCC1 | -8 | 2 | -9 | 2 | 0
CN(CCOC(=O)c1cccc(F)c1)Cc1ccccc1 | 8 | 3 | -13 | -5 | 43*
O=C(c1ccccc1)N1CC[C@@H]2[C@H](CO)Nc3ccc(C#Cc4ccccc4F)cc3[C@@H]21 | 7 | -4 | -3 | 2 | 0
Cc1cc(C(=O)Nc2cccc3c2O[C@@H](CN(C)C(=O)NC(C)C)[C@@H](C)CN([C@@H](C)CO)C3=O)n(C)n1 | -5 | 1 | 3 | 2 | 0
C[C@@H]1CCCCO[C@@H](CN(C)C(=O)Nc2ccc(C(F)(F)F)cc2)[C@@H](C)CN([C@H](C)CO)C(=O)c2cc(NS(=O)(=O)c3ccccc3)ccc2O1 | 21* | -4 | 7 | -5 | 0
CN1C(=O)c2cc(NC(=O)c3cnccn3)ccc2OC[C@@H]2O[C@@H](CC(=O)NCC3CCCCC3)CC[C@H]21 | 30* | 0 | 15 | 3 | 0
O=C(Cc1ccc([N+](=O)[O-])cc1)Nc1cccc(C(F)(F)F)c1 | 0 | 1 | -11 | 1 | 44*
SMILES | DENV2 CPE | MLL AF4-AF9 inh | RAD52 inh | ERAP1 HTS inh | FGF22 binding
COc1ccccc1-c1cnc2c(c1)C(=O)N([C@@H](C)CO)C[C@H](C)[C@H](CN(C)C(=O)CN(C)C)O2 | ? | 0 | 7 | 0 | 0
C[C@@H]1CN([C@@H](C)CO)C(=O)c2cc(NC(=O)Nc3cccc4ccccc34)ccc2O[C@H]1CN(C)C(=O)Nc1ccc(F)cc1 | 3 | -1 | 1 | -1 | 0
COc1cccc(NC(=O)Nc2ccc3c(c2)C(=O)N(C)C[C@@H](OC)[C@H](C)CN(CC2CC2)[C@@H](C)CO3)c1 | 8 | 7 | 64* | -2 | 0
CCCCN1C(N)=NC[C@@H]1C(C)O (stereo not given in full) | 23* | -3 | -3 | . | 0
COc1cccc(N)c1 | 171* | -4 | -9 | . | 0
CC1CCCC(NC(=O)COC(=O)c2ccc([N+](=O)[O-])s2)C1C (stereo not given) | -5 | -7 | -14 | 0 | 0
CO[C@@H]1CN(C)C(=O)c2cc(NC(=O)c3ccccc3)ccc2OC[C@H](C)N(C(=O)C2CC2)C[C@@H]1C | 95* | 2 | -1 | -3 | 0
CC(=O)N(CCCCl)C(C#N)c1ccccc1 (stereo not given) | 4 | -2 | -18 | 0 | 44*
C[C@@H]1CN([C@@H](C)CO)C(=O)Cc2cc(NC(=O)Nc3cccc4ccccc34)ccc2O[C@@H]1CN(C)C(=O)Nc1ccccc1 | 13 | 3 | 26 | -1 | 0
CCC(=O)N1CC2(C1)CN(C(=O)CC)[C@@H](CO)c1[nH]c3cc(OC)ccc3c12 | 1 | -2 | -5 | -3 | 0
C[C@H]1COC[C@@H](C/C=C/c2ccccc2)N1c1ccccc1 | 10 | 3 | -10 | 1 | 43*
COc1ccc2c3c(n(C)c2c1)[C@@H](CO)N(C(=O)Nc1ccc(F)cc1)CC31CCN(C(=O)NC2CCCC2)CC1 | -13 | -1 | 1 | 1 | 0
CC(C)c1ccc(/C=N/NC(=O)c2cc(-c3cccc([N+](=O)[O-])c3)n[nH]2)cc1 | 34* | -2 | -9 | -2 | 0
COc1ccc2c3c(n(C)c2c1)[C@H](CO)N(C(=O)C1CC1)CC31CCN(C(=O)C2CCOCC2)CC1 | -3 | -1 | 10 | 2 | 0
C[C@H]1CN([C@@H](C)CO)C(=O)c2cc(C#CC3CC3)cnc2O[C@@H]1CN(C)C(=O)c1ccc(F)cc1 | -6 | 0 | -4 | 0 | 0
COc1ccc(OC)c(N=Nc2c(O)c3ccccc3[nH]c2=O)c1 | -3 | 6 | -11 | 0 | 43*
COc1ccc(S(=O)(=O)N[C@H]2CC[C@@H](CC(=O)N3CCC(Cc4ccccc4)CC3)O[C@@H]2CO)cc1 | -8 | 3 | -9 | -2 | 0
CN1CCN(C(=O)C[C@H]2C[C@H]3c4cc(NC(=O)Nc5ccc(F)cc5)ccc4O[C@H]3[C@H](CO)O2)CC1 | 1 | 5 | 17 | 4 | 0
